What was measured:
[1] = target: Serine/threonine-protein kinase WNK2 (Homo sapiens) (UniProt Q9Y3S1); settings: at 10 µM
[2] = target: Serine/threonine-protein kinase WNK3 (Homo sapiens) (UniProt Q9BYP7); settings: at 1 µM
[3] = target: Serine/threonine-protein kinase WNK3 (Homo sapiens) (UniProt Q9BYP7); settings: at 10 µM
[4] = target: Tyrosine-protein kinase Yes (Homo sapiens) (UniProt P07947); settings: at 10 µM
[5] = target: T1, Tyrosine-protein kinase ZAP-70 (Homo sapiens) (UniProt P43403); settings: at 1 µM
T1 sequence (whole entry): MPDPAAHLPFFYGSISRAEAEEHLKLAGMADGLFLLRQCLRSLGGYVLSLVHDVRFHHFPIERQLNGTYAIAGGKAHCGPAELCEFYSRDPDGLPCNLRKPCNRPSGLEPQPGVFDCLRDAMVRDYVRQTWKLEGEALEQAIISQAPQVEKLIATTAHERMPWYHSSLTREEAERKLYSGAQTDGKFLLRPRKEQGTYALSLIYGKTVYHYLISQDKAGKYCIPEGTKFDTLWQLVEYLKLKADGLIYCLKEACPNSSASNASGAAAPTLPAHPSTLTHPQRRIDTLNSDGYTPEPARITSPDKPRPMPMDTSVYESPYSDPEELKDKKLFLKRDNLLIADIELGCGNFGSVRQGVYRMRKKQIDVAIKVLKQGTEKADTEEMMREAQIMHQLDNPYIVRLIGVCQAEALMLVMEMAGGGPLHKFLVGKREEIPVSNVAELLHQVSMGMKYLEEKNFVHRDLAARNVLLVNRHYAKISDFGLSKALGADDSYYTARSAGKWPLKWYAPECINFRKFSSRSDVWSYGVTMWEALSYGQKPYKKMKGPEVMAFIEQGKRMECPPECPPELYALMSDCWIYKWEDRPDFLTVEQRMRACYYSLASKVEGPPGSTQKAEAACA

[6] = target: Death-associated protein kinase 3 (Homo sapiens) (UniProt O43293); settings: at 1 µM
[7] = target: Death-associated protein kinase 3 (Homo sapiens) (UniProt O43293); settings: at 10 µM
[8] = target: RAF proto-oncogene serine/threonine-protein kinase (Homo sapiens) (UniProt P04049); settings: at 1 µM
[9] = target: RAF proto-oncogene serine/threonine-protein kinase (Homo sapiens) (UniProt P04049); settings: at 10 µM
[10] = target: Mast/stem cell growth factor receptor Kit (Homo sapiens) (UniProt P10721); settings: at 1 µM
[11] = target: Mast/stem cell growth factor receptor Kit (Homo sapiens) (UniProt P10721); settings: at 10 µM
[12] = target: Proto-oncogene tyrosine-protein kinase Src (Homo sapiens) (UniProt P12931); settings: at 10 µM
[13] = target: Serine/threonine-protein kinase mTOR (Homo sapiens) (UniProt P42345); settings: at 1 µM
[14] = target: Serine/threonine-protein kinase mTOR (Homo sapiens) (UniProt P42345); settings: at 10 µM
[15] = target: Serine/threonine-protein kinase mTOR (Homo sapiens) (UniProt P42345); settings: at 10 µM; remark: listed apart in the source
[16] = target: Tyrosine-protein kinase Yes (Homo sapiens) (UniProt P07947); settings: at 1 µM
[17] = target: Proto-oncogene tyrosine-protein kinase Src (Homo sapiens) (UniProt P12931); settings: at 1 µM
[18] = target: Serine/threonine-protein kinase mTOR (Homo sapiens) (UniProt P42345); settings: at 1 µM; remark: listed apart in the source

Chain of RAF proto-oncogene serine/threonine-protein kinase (Homo sapiens) (P04049 whole entry): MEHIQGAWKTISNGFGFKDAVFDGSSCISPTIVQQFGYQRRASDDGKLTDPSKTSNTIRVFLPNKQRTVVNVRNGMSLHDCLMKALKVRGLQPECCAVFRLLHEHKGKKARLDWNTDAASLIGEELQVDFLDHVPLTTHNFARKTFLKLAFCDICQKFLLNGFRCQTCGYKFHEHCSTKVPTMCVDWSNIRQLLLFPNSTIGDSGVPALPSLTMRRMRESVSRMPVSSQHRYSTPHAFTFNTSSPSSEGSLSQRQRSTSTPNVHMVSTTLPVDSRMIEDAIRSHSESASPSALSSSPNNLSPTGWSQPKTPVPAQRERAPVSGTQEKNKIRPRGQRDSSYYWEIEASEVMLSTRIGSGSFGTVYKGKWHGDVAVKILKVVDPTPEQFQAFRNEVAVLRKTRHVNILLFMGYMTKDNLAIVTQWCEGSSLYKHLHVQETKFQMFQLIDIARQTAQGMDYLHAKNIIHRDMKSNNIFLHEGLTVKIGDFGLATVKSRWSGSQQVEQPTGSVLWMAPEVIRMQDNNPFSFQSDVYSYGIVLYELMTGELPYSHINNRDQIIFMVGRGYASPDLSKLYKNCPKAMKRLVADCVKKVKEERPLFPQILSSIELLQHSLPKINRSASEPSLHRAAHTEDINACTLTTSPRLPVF
Chain of Tyrosine-protein kinase Yes (Homo sapiens) (P07947 2-543 limits assumed): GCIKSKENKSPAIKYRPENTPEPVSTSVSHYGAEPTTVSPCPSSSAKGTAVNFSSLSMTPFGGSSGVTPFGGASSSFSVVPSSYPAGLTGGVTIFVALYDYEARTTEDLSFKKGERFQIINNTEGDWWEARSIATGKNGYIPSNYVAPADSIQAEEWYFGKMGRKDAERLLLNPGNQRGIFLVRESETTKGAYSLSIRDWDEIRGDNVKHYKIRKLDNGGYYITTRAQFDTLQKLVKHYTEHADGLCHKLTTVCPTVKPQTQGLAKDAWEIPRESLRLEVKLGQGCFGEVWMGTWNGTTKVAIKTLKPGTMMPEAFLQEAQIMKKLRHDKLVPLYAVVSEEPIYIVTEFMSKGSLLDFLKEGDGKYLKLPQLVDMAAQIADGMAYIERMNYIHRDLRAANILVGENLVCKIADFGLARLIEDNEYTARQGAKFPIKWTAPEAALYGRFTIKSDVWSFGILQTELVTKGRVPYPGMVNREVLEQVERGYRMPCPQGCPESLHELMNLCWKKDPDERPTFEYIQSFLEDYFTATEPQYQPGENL
Chain of Mast/stem cell growth factor receptor Kit (Homo sapiens) (P10721 whole entry): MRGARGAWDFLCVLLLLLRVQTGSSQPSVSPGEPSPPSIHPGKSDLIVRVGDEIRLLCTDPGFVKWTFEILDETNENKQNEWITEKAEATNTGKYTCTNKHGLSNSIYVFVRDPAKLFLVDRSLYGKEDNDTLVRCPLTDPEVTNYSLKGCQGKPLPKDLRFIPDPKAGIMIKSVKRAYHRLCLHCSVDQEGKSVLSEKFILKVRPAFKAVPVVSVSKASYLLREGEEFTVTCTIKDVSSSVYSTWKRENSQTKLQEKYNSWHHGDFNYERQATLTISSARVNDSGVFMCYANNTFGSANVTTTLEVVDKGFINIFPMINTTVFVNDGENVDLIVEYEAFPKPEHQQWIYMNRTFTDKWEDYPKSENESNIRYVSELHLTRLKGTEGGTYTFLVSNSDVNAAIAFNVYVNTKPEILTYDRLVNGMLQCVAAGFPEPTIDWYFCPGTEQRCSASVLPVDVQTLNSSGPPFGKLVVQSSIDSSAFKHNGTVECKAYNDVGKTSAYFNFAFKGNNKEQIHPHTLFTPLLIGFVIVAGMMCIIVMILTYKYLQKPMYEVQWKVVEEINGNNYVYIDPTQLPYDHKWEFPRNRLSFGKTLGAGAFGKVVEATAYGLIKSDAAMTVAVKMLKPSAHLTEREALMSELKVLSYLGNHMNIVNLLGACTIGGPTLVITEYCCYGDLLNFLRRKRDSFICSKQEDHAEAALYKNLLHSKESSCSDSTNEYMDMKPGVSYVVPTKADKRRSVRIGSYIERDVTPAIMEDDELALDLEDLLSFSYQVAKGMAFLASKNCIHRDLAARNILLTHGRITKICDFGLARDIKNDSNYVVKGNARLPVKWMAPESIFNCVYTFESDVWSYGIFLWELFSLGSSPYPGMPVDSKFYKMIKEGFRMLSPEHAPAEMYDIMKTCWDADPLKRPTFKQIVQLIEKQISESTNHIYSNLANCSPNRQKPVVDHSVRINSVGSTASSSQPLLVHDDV
Chain of Proto-oncogene tyrosine-protein kinase Src (Homo sapiens) (P12931 2-536 limits assumed): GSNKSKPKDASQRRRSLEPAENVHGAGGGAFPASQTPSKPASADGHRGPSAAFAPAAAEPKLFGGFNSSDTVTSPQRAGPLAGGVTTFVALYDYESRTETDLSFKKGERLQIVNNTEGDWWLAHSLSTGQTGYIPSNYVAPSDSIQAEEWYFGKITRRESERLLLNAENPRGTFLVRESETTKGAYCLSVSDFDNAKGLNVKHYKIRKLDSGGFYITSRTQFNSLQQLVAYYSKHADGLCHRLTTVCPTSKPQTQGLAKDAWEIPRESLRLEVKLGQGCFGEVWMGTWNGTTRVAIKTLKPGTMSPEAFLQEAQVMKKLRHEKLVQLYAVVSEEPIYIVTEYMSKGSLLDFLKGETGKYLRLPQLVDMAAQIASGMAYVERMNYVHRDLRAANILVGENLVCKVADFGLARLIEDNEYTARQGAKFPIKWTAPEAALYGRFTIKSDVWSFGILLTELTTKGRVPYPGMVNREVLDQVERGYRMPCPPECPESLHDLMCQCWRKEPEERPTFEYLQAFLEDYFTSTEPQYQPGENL
Chain of Serine/threonine-protein kinase WNK2 (Homo sapiens) (Q9Y3S1 whole entry): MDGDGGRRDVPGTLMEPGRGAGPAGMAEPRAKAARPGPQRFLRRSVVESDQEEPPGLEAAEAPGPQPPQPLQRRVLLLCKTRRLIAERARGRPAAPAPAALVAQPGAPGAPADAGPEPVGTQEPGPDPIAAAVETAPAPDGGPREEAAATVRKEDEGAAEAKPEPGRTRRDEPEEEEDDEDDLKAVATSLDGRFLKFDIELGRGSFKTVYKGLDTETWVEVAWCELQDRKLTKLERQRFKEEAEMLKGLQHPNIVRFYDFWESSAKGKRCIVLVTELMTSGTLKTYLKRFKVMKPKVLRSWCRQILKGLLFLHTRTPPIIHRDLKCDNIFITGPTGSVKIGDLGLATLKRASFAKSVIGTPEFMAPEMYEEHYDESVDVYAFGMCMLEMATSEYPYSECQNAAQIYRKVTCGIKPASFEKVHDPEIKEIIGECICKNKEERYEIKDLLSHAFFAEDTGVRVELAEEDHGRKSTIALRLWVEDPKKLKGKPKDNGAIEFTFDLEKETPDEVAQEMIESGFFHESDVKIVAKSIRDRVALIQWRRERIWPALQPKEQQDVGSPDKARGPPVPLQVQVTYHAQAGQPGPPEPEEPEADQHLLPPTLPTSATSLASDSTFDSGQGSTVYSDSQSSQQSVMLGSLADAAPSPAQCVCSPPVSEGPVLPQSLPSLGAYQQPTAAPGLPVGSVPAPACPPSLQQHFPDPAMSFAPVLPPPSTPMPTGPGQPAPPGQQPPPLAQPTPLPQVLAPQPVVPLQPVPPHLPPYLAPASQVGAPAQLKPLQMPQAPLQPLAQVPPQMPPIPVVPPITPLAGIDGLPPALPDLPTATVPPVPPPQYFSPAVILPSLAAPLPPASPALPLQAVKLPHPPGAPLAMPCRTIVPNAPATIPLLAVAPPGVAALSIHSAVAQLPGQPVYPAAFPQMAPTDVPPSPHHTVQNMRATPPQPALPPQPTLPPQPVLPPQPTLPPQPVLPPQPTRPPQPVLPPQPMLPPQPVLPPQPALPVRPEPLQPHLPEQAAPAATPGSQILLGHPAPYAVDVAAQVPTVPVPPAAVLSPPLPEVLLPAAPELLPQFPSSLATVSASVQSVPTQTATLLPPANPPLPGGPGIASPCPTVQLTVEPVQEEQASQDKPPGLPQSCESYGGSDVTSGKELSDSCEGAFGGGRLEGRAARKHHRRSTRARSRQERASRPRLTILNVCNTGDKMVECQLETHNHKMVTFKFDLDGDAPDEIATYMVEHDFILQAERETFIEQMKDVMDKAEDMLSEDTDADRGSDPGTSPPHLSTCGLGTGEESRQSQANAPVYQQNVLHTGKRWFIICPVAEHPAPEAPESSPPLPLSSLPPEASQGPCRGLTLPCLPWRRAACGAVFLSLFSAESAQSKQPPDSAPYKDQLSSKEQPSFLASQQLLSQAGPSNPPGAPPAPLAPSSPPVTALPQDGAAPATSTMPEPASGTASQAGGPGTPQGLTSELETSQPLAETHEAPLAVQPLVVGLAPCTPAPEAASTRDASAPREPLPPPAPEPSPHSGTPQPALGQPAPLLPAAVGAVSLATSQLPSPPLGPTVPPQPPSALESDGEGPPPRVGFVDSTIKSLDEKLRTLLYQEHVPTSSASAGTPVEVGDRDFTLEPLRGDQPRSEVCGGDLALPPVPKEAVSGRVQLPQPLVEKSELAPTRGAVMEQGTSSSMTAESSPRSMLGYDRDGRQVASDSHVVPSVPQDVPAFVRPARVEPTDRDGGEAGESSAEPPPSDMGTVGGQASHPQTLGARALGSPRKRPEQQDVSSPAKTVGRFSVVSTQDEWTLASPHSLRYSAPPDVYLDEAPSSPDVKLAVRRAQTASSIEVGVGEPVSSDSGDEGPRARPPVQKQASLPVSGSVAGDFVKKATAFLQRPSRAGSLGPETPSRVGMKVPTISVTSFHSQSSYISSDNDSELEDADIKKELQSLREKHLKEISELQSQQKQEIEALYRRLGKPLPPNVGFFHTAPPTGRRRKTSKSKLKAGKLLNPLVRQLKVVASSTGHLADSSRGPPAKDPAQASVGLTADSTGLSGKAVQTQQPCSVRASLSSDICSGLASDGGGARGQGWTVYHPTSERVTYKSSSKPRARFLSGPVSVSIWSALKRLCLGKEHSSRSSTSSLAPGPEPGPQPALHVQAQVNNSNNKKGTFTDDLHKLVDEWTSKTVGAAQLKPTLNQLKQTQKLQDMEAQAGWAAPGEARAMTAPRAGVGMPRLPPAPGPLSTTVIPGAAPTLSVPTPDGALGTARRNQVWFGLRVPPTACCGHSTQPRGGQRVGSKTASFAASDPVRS

Compound	residual activity [1]	residual activity [2]	residual activity [3]	residual activity [4]	residual activity [5]	residual activity [6]	residual activity [7]	residual activity [8]	residual activity [9]	residual activity [10]	residual activity [11]	residual activity [12]	residual activity [13]	residual activity [14]	residual activity [15]	residual activity [16]	residual activity [17]	residual activity [18]
Cn1nc2c3c(cccc31)C(=O)c1ccccc1-2	89%	95% (inactive)	67%	95%	92%	77%	82%	80%	72%	104%	95%	93%	82%	84%	66%			
COc1cc2ncnc(Nc3ccc(NC(=O)c4ccccc4)cc3)c2cc1OC	25%	59% (inactive)	23%	30%		97%	84%	86%	93%		59%	95%	88%	92%	75%	96%	83%	97%
CC(=O)c1ccc(N2CCOCC2)cc1O	94%	104% (inactive)	104%		84%	106%	97%	83%	97%		101%	93%					86%	104%
Ic1cccc(CSc2nnc(-c3ccncc3)o2)c1	83%	89% (inactive)	89%	84%	101%	107%	105%	77%	64%	97%	102%	83%	108%	102%	109%	96%	113%	108%
c1ccc2c(-c3ccncc3)c[nH]c2c1	75%	98% (inactive)	96%	97%		110%	107%	73%	81%	110%	98%	101%	109%	107%	110%		80%	75%
COc1cc2ncc(-c3ccccc3)nc2cc1OC	94%	126% (inactive)	95%			96%	100%	99%	86%	84%	24%	95%					88%	
Cc1cncc2cccc(S(=O)(=O)N3CCCN(C(=O)CN)C[C@H]3C)c12			92%	49%				79%	95%			96%					86%	
N#Cc1cnc2cnc(NCc3cccnc3)cc2c1Nc1ccc(F)c(Cl)c1		97% (inactive)	87%	5%	44%	65%	48%	77%	91%		92%	39%	89%	85%	96%	9%	56%	
Cc1cc2ncc(-c3ccccc3)nc2cc1C	93%	96% (inactive)	92%	106%	96%		100%	97%	83%	86%	70%	99%	93%	100%	83%	109%	83%	70%
CCN(CC)C(=O)c1ccc(Nc2nc(OCC3CCCCC3)c3nc[nH]c3n2)cc1	48%			1%			65%	62%	21%	33%	5%	12%			55%	13%	62%	
Cc1ccc(S(=O)(=O)/C=C/C#N)cc1	95%	98% (inactive)	98%	103%		88%	93%	91%	87%	100%	114%	76%	95%	101%	82%	123%	114%	86%
COc1cc2ncnc(N3CCN(C(=O)Nc4ccc(Oc5ccccc5)cc4)CC3)c2cc1OC	48%	80% (inactive)	58%	105%	102%	105%	144%	78%	93%	37%	7%	97%	107%	102%	99%	103%	95%	98%
Cc1ccc(NC2=CC(=O)c3sc(C)nc3C2=O)cc1	90%	80% (inactive)	95%	105%	113%	95%	82%	84%	87%	101%	107%	87%	96%	99%	86%	118%		100%

From ChEMBL document CHEMBL2218924, “A broad activity screen in support of a chemogenomic map for kinase signalling research and drug discovery” (Biochem J, 2013)
